ELG1 repair inh: qHTS screen for small molecules that inhibit ELG1-dependent DNA repair in human embryonic kidney (HEK293T) cells expressing luciferase-tagged ELG1 | HEK293T ELG1-luciferase reporter, luminescence, 16 h; DNA damage induced by 5-fluorouridine | Potency, µM (top dose mostly 46.1 µM), without a hit: at the top dose activity change, negative = inhibition, hits mostly inhibitors | actives 2.3% (n = 330,000) | AID 504467, 2011; also: potency is read from the fitted curve at half-maximal effect; nearly all actives have a fitted effect of over 55% in size
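Quantitative HTS, concentration-response format. 2,000 cells/well co-treated with 5-fluorouridine and compound, 16 hr in 5% CO2 at 37 °C; ONE-Glo luminescence read after 30 min.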
TSHR antag: Antagonists of the Thyroid Stimulating Hormone Receptor: HTS campaign. Thyrotropin receptor (Homo sapiens), P16473. TSHR-expressing cells, TSH-stimulated cAMP HTRF, 2 h; stronger effect = lower value. activity change, negative = inhibition, % at 11.5 µM. actives 0.2% (n = 330,000);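 active = activity change below a set negative limit, meaning inhibition stronger than a set level, cut at about -70% in these data; inconclusive = activity change between two set negative limits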
Target sequence (P16473 whole entry, looked up): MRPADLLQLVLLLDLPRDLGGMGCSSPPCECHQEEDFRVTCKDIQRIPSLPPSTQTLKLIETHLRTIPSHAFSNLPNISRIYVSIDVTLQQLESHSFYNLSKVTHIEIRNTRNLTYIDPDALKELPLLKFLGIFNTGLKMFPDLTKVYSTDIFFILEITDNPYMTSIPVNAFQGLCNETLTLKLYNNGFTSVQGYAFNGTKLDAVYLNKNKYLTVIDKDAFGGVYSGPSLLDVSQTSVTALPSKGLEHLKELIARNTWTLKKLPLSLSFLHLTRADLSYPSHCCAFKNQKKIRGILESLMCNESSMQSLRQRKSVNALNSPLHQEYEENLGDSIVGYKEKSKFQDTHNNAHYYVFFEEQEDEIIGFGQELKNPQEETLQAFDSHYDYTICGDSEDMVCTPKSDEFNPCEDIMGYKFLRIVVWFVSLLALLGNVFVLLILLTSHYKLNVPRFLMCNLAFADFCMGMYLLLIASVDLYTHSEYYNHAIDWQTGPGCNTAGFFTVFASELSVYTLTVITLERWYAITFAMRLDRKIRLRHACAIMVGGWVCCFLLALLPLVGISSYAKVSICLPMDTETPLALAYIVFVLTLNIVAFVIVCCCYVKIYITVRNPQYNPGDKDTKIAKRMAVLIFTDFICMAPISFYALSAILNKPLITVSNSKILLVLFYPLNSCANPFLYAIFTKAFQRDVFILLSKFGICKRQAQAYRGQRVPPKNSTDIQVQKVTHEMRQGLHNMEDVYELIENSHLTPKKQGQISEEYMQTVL
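Inhibition of cAMP made by TSHR-expressing cells under TSH stimulation (4nM final, EC80; 2 h, 37 deg C) is quantified with a one-step lysis HTRF kit, anti-cAMP cryptate versus cAMP-d2.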
Gal4-VP16 FLuc: VP16 counterscreen qHTS for inhibitors of ROR gamma transcriptional activity | actives 3.5% (n = 310,000) | AID 2546, 2010 | Drosophila S2 Gal4-VP16 UAS-luciferase, luminescence, 20 h | Potency, µM (doses to about 53.6 µM), for inactives: at the highest dose activity, negative = inhibition, actives largely listed as inhibitors;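 also: Gal4-VP16 expression switched on by copper sulfate through the metallothionein promoter; potency is read from the fitted curve at half-maximal effect; nearly all actives have a fitted effect of over 50% in size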
RORg inh: qHTS for inhibitors of ROR gamma transcriptional activity; Nuclear receptor ROR-gamma (Mus musculus), P51450; Drosophila S2 Gal4-RORgamma UAS-luciferase reporter, 20 h; Potency, µM (series often up to 53.6 µM), for the others: at the top dose activity change, negative = inhibition, hits mostly inhibitors; actives 5.4% (n = 310,000); AID 2551, 2010; also: potency is read from the fitted curve at half-maximal effect; nearly all actives have a fitted effect of over 60% in size
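Using a luciferase readout, inhibitors were identified by reduced reporter activity in Drosophila cells coexpressing a copper-inducible Gal4–ROR gamma fusion and UAS-driven Photinus luciferase, incubated 20 hr after 700 uM copper sulfate.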
Coupling enz: qHTS Assay for Inhibitors of Fructose-1,6-bisphosphate Aldolase from Giardia Lamblia: Coupling assay counterscreen. coupling enzyme system counterscreen, AmpLite Red fluorescence. activity change, negative = inhibition, % at 58.2 µM, hits read low. actives 0.67% (n = 290,000). AID 2472, 2010; in the data active = activity change below about -30%
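First, compound is pin-transferred into glyceraldehyde-3-phosphate coupling-enzyme reagent at 57.5 uM final and held 10 min at RT. Next, substrate, coupling system and AmpLite Red are added. After 20 min RT, fluorescence (525/598 nm) is read.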
Active calls of the source: *; [ ] = dose if it differs, or a comment. In the library only some 8% were active in any assay of this set; here they are far more common. Unless noted, calls follow the shape of the dose curve; as a rule, active = well fitted curve in the direction sought with a large enough effect; inconclusive = small, poorly fitted or top-dose-only effect, or another doubt; inactive = no such curve, though single readings can be large; an effect the other way counts as inactive or inconclusive. % is scaled to controls: 0 for no effect and ±100 for the full control effect.

For COc1ccccc1NC(=O)N1CCC(c2nc3ccccc3o2)CC1 the results were ELG1 repair inh 4%, TSHR antag -5, Gal4-VP16 FLuc -5%[10 µM], RORg inh 9% and Coupling enz 0.
`Cc1noc(C)c1-c1ccc2ncnc(NCc3cccn3C)c2c1` gave Gal4-VP16 FLuc 7%, RORg inh -2% and Coupling enz 4.
Screening O=C(N/N=C(\Cc1ncc[nH]1)c1ccccc1)c1ccccc1 returned ELG1 repair inh inconclusive, TSHR antag 8, Gal4-VP16 FLuc -9%[10 µM], RORg inh 11µM* and Coupling enz 0.
Screening Cc1ccc(C)c2[nH]c(=O)c(CN(Cc3ccco3)C(=S)NCC3CCCO3)cc12 (stereo unspecified) returned ELG1 repair inh 23µM*, TSHR antag -1, Gal4-VP16 FLuc -15%, RORg inh 39% and Coupling enz 1.
COc1ccc(NC(=O)N2CC3(CCN(C(=O)c4cnccn4)CC3)C2)cc1 was read as Gal4-VP16 FLuc -14%, RORg inh -3% and Coupling enz 2.
`COC(=O)COc1cccc(NC(=O)C(c2ccccc2)c2ccccc2)c1` gave ELG1 repair inh -6%, TSHR antag -4, Gal4-VP16 FLuc -5%, RORg inh 1% and Coupling enz -1.
O=C(CCC1CCCCC1)NCCN1C2=NC[C@H](Cc3ccccc3)N2C[C@H]1Cc1ccc(O)cc1 was read as ELG1 repair inh 0%, TSHR antag -6, Gal4-VP16 FLuc inconclusive, RORg inh 17% and Coupling enz -4.
Cc1cc(C)cc(C(=O)Nc2nc3ccccc3[nH]2)c1 was read as ELG1 repair inh inconclusive, TSHR antag -21, Gal4-VP16 FLuc 10µM*, RORg inh 6.3µM* and Coupling enz -4.
Screening CC(=O)SC1CC2=CC(=O)CC[C@]2(C)C2CC[C@@]3(C)C(CC[C@@]34CCC(=O)O4)C12 (stereo partly specified) returned TSHR antag -20.
CCCCn1c(CN2CCN(c3ccccc3)CC2)nc2c1c(=O)n(C)c(=O)n2C was read as ELG1 repair inh inconclusive, TSHR antag -19, Gal4-VP16 FLuc 6.3µM*, RORg inh -7% and Coupling enz 1.
Screening CC1(C)Cc2c(oc3ncn4ncnc4c23)CO1 returned ELG1 repair inh -3%, TSHR antag 1, Gal4-VP16 FLuc -1%, RORg inh 3% and Coupling enz 1.
CC(C)(C)c1ccc(OCCCC(=O)N2CCOCC2)cc1 was read as ELG1 repair inh inconclusive, TSHR antag 1, Gal4-VP16 FLuc 11µM*, RORg inh inconclusive and Coupling enz 2.
`O=C(COC(=O)/C=C/c1ccccc1[N+](=O)[O-])Nc1ccc2[nH]c(=O)[nH]c2c1` gave ELG1 repair inh -1% and TSHR antag 1.
For COc1ccc(CCNc2nc(C)nc3c2oc2ccccc23)cc1OC the results were ELG1 repair inh 10µM*, TSHR antag inconclusive, Gal4-VP16 FLuc -10%, RORg inh 1% and Coupling enz 1.
`CC(C)c1ccccc1NC(=O)COc1ccc(C(=O)NCCc2ccccc2)cc1` gave ELG1 repair inh -15%, TSHR antag 2, Gal4-VP16 FLuc 18µM*, RORg inh inconclusive and Coupling enz 4.
`COc1ccc2[nH]cc(CCNc3ncncc3-c3ccc(N(C)C)cc3)c2c1` gave Gal4-VP16 FLuc -1%, RORg inh 9% and Coupling enz 9.
COc1ccc(-c2nnc(-c3ccc(F)cc3)o2)cc1 was read as ELG1 repair inh inconclusive, TSHR antag -7, Gal4-VP16 FLuc 11%, RORg inh -3% and Coupling enz 0.
